Bioassay records as filed in PubChem BioAssay.
PGE2 EP2 inh: human EP2 receptor antagonists, primary screen, TR-FRET cAMP, C6 glioma cells; Prostaglandin E2 receptor EP2 subtype (Homo sapiens), P43116; C6 glioma cells expressing human EP2; cells stimulated with saturating PGE2; inhibition, % at 25 µM; actives 0.52% (n = 260,000);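 active means percent inhibition above 40 after rounding to a whole number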;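 further: rat C6 glioma host cells with rolipram phosphodiesterase inhibitor present; the protocol text gives 20 µM as final concentration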
Target sequence (P43116 whole entry, looked up): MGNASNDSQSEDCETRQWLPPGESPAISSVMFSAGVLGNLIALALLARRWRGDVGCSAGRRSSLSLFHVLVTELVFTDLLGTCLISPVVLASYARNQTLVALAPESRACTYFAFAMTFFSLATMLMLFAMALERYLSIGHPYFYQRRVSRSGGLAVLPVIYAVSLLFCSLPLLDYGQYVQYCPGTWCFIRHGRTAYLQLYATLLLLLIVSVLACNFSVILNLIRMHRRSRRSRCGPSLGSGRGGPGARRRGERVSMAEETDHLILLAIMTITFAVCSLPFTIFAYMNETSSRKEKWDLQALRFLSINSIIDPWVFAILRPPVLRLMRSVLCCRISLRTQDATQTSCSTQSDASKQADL
CHT allo act: CHT positive allosteric modulators, primary screen, cell-based, membrane potential dye, choline EC20; CHT-expressing cells; stronger effect = higher value; LV-AA mutant CHT in HEK293 cells; actives 0.49% (n = 310,000); High affinity choline transporter 1 (Homo sapiens), Q9GZV3; AID 488977, 2010; B-score at 10 µM;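 active means initial fluorescence not abnormally high and integrated response B-score, plate-corrected, over 3 SD above library mean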
EP2 mod: EP2 receptor modulators, cAMP readout, primary screen, cell-based, HTRF cAMP, PGE2 stimulation. Prostaglandin E2 receptor EP2 subtype (Homo sapiens), P43116. EP2-expressing cells, cAMP HTRF FRET, PGE2 co-stimulation. induction, % at 25 µM. actives 0.83% (n = 260,000). AID 940, 2007;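 active means compounds whose cAMP rise, as percent of the full-agonist control response, exceeds 60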;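 further: rat C6 glioma line stably carrying human EP2 under a CMV promoter; the protocol text gives 20 µM as final concentration; 100% = response of wells given 1 µM PGE2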
CHT block: inhibitors of human choline transporter CHT; High affinity choline transporter 1 (Homo sapiens), Q9GZV3; CHT-expressing cells, membrane potential dye, choline response; stronger effect = lower value; B-score at 10 µM; actives 0.86% (n = 310,000);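 active means B-score over 3 SD under the library average, and starting fluorescence ratio not unusually high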;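 further: choline stimulus applied at its EC90 after an EC20 pre-addition; B-score computed on integrated fluorescence ratio after choline addition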
EP2 confirm: cAMP induction in EP2, EP4, beta2-AR and parental cells, confirmation, counter-screen for EP2 modulator project, cell-based, five parallel assays, C6 glioma, HEK293; shares compounds with EP2 mod; cAMP HTRF induction; plus low (about EC15) PGE2 agonist; calls only at 20 µM (by protocol); actives 47% (n = 1,300); AID 1080, 2008;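 active means cAMP induction above 50% in the main assay while under 30% in all four parallel counter assays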;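 further: rat C6 glioma cells stably expressing human EP2 receptor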
* marks the source's active call; other numbers are inactive results; i = inactive; . = no result given; + = active, no number. In the library only some 2% were active in any assay of this set; here they are far more common.

SMILES	PGE2 EP2 inh	CHT allo act	EP2 mod	CHT block	EP2 confirm
CCOC(=O)Cn1ncc2c3sc(C)cc3n(CC)c2c1=O	.	.	-12	.	.
COc1ccc2cc(CN(Cc3nnnn3C3CCCCC3)C3CCCCC3)c(=O)[nH]c2c1	6	.	16	.	.
CCOP(=O)(OCC)c1nc(-c2ccc(Cl)cc2)oc1NCc1ccccc1	4	i	78*	i	i
NC(=O)CSc1nnc(-c2cccc(S(=O)(=O)N3CCOCC3)c2)n1C1CCCCCC1	11	i	81*	i	i
CCC1C/C(=C/c2ccco2)C(=O)/C(=C/c2ccco2)C1 (stereo unspecified)	8	i	68*	i	i
CC1(C)Cc2nc3nc(SCC(=O)Nc4ccccc4)nc(N)c3cc2CO1	6	i	71*	i	+
Cc1ccc(-c2nn3c(C)nnc3s2)cc1NCc1c(F)cccc1Cl	19	i	66*	i	i
Cc1ccc(S(=O)(=O)NCC(=O)N(c2ccccc2)C(C(=O)NCc2ccccc2)c2ccco2)cc1 (stereo unspecified)	7	i	68*	i	i
O=C(Nc1ccccc1N1CCCCC1)c1cccc([N+](=O)[O-])c1	3	i	51	i	+
O=C(CNCC1CCCCC1)Nc1ccccc1N1CCCCC1	5	i	66*	i	+
CCN1CCc2nc(NC(=O)CC(c3ccccc3)c3ccccc3)sc2C1	19	i	4	i	.
CCOC(=O)C1=C(C)OC(N)=C(C#N)C1c1cc(C)sc1C (stereo unspecified)	-2	i	53	i	i
CNC(=S)N(Cc1ccc(F)cc1)Cc1cc2cc3c(cc2[nH]c1=O)OCCO3	10	.	-14	.	.
COc1cc(O)c2c(=O)cc(C)oc2c1CC=C(C)C	9	.	92*	.	+
Cc1ccc(-c2nc3ccccc3nc2Cl)cc1	8	i	65*	i	i
COc1cccc(C2=NN(C(=O)c3cccs3)C(O)(C(F)(F)F)C2)c1 (stereo unspecified)	9	i	86*	i	+
O=C(NC(=S)Nc1ccc(F)c(Cl)c1)C1CC1	.	i	.	i	.
C=CCn1c(-c2oc3nc(-c4ccccc4)cc(-c4ccccc4)c3c2N)n[nH]c1=S	4	i	61*	i	i
CCCCn1c2c(c(=N)c3ccccc31)CCC2	7	i	-23	i	.
O=C(N1CCN(c2ccccn2)CC1)C(Cl)(Cl)Cl	7	i	16	i	.
CCc1cc(-c2[nH]ncc2-c2ccc3c(c2)OCO3)c(O)cc1O	.	i	28	i	i
COC(=O)c1c(NC(=O)c2ccc(Br)s2)sc2c1CCC2	9	i	67*	i	i
S=C1NC2(CCCCCC2)N=C1c1ccccc1	5	i	50	i	.
COc1ccc(CCN(Cc2nc3ccccc3c(=O)[nH]2)C(=O)c2cccc(Cl)c2)cc1OC	13	.	0	.	.
COC(=O)c1c(NC(=O)c2ccc3c(c2)OCO3)sc(C(=O)Nc2ccccc2OC)c1C	9	.	3	.	.
CCc1ccc2[nH]c(=O)c(CN(CCCO)C(=O)Nc3ccccc3Cl)cc2c1	7	.	-31	.	.
COc1cc(C=C2C(=O)N(C)C(=O)N(C)C2=O)ccc1OC(C)=O	9	.	-48	.	.
COC(=O)c1c(NC(=O)C2CC2)sc2c1CCCC2	4	i	59	i	i
CCOc1ccc(Cl)cc1S(=O)(=O)n1cnc2cc(C)c(C)cc21	5	i	70*	i	+
O=C1COc2ccccc2N1Cc1ccccc1Cl	7	i	68*	i	i
